Assay results taken from PubChem BioAssay (NCATS).
Inconclusive results are not listed.

Assay: qHTS Assay for Lipid Storage Modulators (AID 1519)
Conditions: Drosophila S3 cells, BODIPY lipid droplet/cell ratio, laser cytometry; measured here: cell count channel max response; cells loaded with oleic acid
How it was run: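 Cells seeded at 5,000 per well were treated with compounds over a concentration series and loaded with oleic acid (400 uM, as added). Lipid droplet fluorescence (488 nm excitation, 500-530 nm channel) was read by laser-scanning cytometry and normalized to 20 uM Triacsin C.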

| Compound | max response [%] |
| --- | --- |
| CS(=O)(=O)Nc1cccc(-c2ccc3ncnc(NCCN4CCOCC4)c3c2)c1 | -4.37 |
| COCCn1c(=O)c(C)nc2cnc(N(C)C)nc21 | 17.2 |
| COc1ccc2[nH]cc(CCNc3ncnc4ccc(-c5cccnc5)cc34)c2c1 | -7.3 |
| Cn1c(=O)c(-c2cccc(C#N)c2)nc2cnc(Oc3ccccc3)nc21 | 16.1 |
| O=c1c(-c2cc(F)cc(F)c2)nc2cnc(N3CCOCC3)nc2n1Cc1cccs1 | 18.1 |
| CNc1ncnc2ccc(-c3ccccc3CN(C)C)cc12 | 6.85 |
| CN(C)C(=O)c1ccc(-c2cc(Nc3ccccc3)ncn2)cc1 | 33.4 |
| COc1cccc(Nc2ncc3ncc(=O)n(CCc4ccccc4)c3n2)c1 | -10.9 |
| O=c1c(-c2ccc(F)cc2)nc2cnc(N3CCNCC3)nc2n1C1CC1 | 26.5 |
| COc1ccc(-c2nc3cnc(Nc4cccc(OC)c4)nc3n(C[C@H]3CCCO3)c2=O)cc1 | -7.08 |
| COc1cccc(-c2ccc3ncnc(NCc4ccccc4)c3c2)c1 | -2.9 |
| Cc1ccccc1-c1cc(N(C)C)ncn1 | 20.2 |
| Cc1cccc(CNc2cc(-c3c(C)noc3C)ncn2)c1 | 14.9 |
| COc1ccccc1CNc1cc(-c2c(C)noc2C)ncn1 | 30 |
| Cn1c(=O)c(-c2ccc(Cl)cc2)nc2cnc(N3CCOCC3)nc21 | 10.9 |
| COc1ncc2nc(C)c(=O)n(C3CC3)c2n1 | 28.7 |
| Cc1noc(C)c1-c1ccc2ncnc(N3CCN(C)CC3)c2c1 | 21 |
| CN(C)c1ccc(-c2ccc3ncnc(-n4ccnc4)c3c2)cc1 | 4.81 |
| O=c1cnc2cncnc2n1Cc1ccccc1Cl | -0.667 |
| CCNc1ncc2ncc(=O)n(CCOC)c2n1 | 18.7 |
| COc1ccccc1-c1cncnc1NCCNC(C)=O | 19.9 |

Same assay, conditions: Drosophila S3 cells, BODIPY lipid droplet/cell ratio, laser cytometry; measured here: lipid channel max response; cells loaded with oleic acid

| Compound | max response [%] |
| --- | --- |
| Clc1ccccc1-c1ccc2ncnc(N3CCNCC3)c2c1 | 32.3 |
| CCNc1ncc2nc(-c3cccs3)c(=O)n(C)c2n1 | -11.1 |
| COCCn1c(=O)c(-c2cn(C)c3ccccc23)nc2cnc(N3CCOCC3)nc21 | 8.52 |
| CN(C)c1ccc(-c2cc(Nc3ccc(F)cc3)ncn2)cc1 | -0.85 |
| COc1ncc2nc(-c3cccs3)c(=O)n(CCc3ccccc3)c2n1 | -2.93 |
| COc1ncc2nc(-c3ccccc3)c(=O)n(-c3ccccc3)c2n1 | 11.5 |
| Cc1noc(C)c1-c1nccc(N2CCOCC2)n1 | 17 |
| FC(F)(F)c1ccccc1-c1cc(NCc2ccccc2)ncn1 | 20.1 |
| Cn1c(=O)c(-c2ccc(Cl)cc2)nc2cnc(Nc3ccccc3)nc21 | -1.32 |
| COc1ccc(Oc2ncc3nc(-c4ccc(Cl)cc4)c(=O)n(C[C@H]4CCCO4)c3n2)cc1 | -85.4 |
| COc1cccc(Nc2ncc3nc(C)c(=O)n(C4CC4)c3n2)c1 | -13.2 |
| COc1cccc(Cn2c(=O)c(-c3cc(F)cc(F)c3)nc3cnc(N(C)C)nc32)c1 | 18.8 |
| CNc1nc(-c2ccc3c(c2)OCO3)nc2ccccc12 | -1.26 |
| COc1cccc(Cn2c(=O)c(C)nc3cnc(OC)nc32)c1 | 19.3 |
| Cc1nc2cncnc2n(C2CC2)c1=O | 34.8 |
| COc1cccc(Cn2c(=O)cnc3cncnc32)c1 | 17.8 |

| Compound | max response [%] |
| --- | --- |
| COCCn1c(=O)c(-c2cc(F)cc(F)c2)nc2cnc(N3CCOCC3)nc21 | 26.7 |
| CN(C)C(=O)c1ccc(-c2cc(NCc3cccnc3)ncn2)cc1 | 22.9 |
| Cc1noc(C)c1-c1cc(NCc2cccnc2)ncn1 | 6.22 |
| CS(=O)(=O)Nc1cccc(-c2ccc3ncnc(NCCN4CCOCC4)c3c2)c1 | -8.3 |
| COCCn1c(=O)c(C)nc2cnc(N(C)C)nc21 | 22.8 |
| COc1ccc2[nH]cc(CCNc3ncnc4ccc(-c5cccnc5)cc34)c2c1 | -9.11 |
| Cn1c(=O)c(-c2cccc(C#N)c2)nc2cnc(Oc3ccccc3)nc21 | 12.2 |
| O=c1c(-c2cc(F)cc(F)c2)nc2cnc(N3CCOCC3)nc2n1Cc1cccs1 | 23.4 |
| CNc1ncnc2ccc(-c3ccccc3CN(C)C)cc12 | 10.7 |
| CN(C)C(=O)c1ccc(-c2cc(Nc3ccccc3)ncn2)cc1 | 40.6 |
| COc1cccc(Nc2ncc3ncc(=O)n(CCc4ccccc4)c3n2)c1 | -19.1 |
| O=c1c(-c2ccc(F)cc2)nc2cnc(N3CCNCC3)nc2n1C1CC1 | 28.4 |
| COc1ccc(-c2nc3cnc(Nc4cccc(OC)c4)nc3n(C[C@H]3CCCO3)c2=O)cc1 | -12.2 |
| COc1cccc(-c2ccc3ncnc(NCc4ccccc4)c3c2)c1 | -10.2 |
| Cc1ccccc1-c1cc(N(C)C)ncn1 | 26.4 |
| Cc1cccc(CNc2cc(-c3c(C)noc3C)ncn2)c1 | 22 |
